Reference: PubChem BioAssay AID1851 (National Center for Advancing Translational Sciences (NCATS), 2009)
The whole screen tested about 16,000 compounds, of which about 2,600 (16%) were called active. Inconclusive results (about 20%) are left out. Only a sample is shown. A number with no mark means an inactive call. Calls come from the whole dose curve; as a rule, active = well fitted curve in the direction sought with a large enough effect; inconclusive = small, poorly fitted or top-dose-only effect, or effect the other way; inactive = no such curve, though single readings can be large or run the other way.
% is set by controls: 0 for no effect and ±100 for the full control effect.

The compounds below were run against Cytochrome P450 2D6 (Homo sapiens) (UniProt P10635) (assay: Cytochrome panel assay with activity outcomes). Details: recombinant CYP, pro-luciferin dealkylation, luminescence, p450-cyp2d6; series mostly up to 57.1 µM; activity, negative = inhibition: at the top concentration.
Chain of Cytochrome P450 2D6 (Homo sapiens) (P10635 whole entry, looked up): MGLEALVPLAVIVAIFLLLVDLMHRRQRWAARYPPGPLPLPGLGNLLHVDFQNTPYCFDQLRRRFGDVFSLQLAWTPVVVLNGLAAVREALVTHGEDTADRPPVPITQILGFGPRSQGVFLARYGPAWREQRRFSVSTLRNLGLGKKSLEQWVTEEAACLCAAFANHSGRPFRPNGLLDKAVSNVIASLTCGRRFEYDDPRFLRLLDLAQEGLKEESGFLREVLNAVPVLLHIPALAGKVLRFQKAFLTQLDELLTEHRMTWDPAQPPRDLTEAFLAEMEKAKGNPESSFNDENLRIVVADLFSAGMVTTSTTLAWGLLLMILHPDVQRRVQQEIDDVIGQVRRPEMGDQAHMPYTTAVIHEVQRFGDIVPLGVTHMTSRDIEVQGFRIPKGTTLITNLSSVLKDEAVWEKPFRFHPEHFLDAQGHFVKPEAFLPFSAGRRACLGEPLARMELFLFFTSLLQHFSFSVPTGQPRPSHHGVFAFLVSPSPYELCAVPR
In the case of `COCCn1c(=O)c(-c2cccc(C#N)c2)nc2cnc(N3CCOCC3)nc21`, the “activity, negative = inhibition” value is reported as -3.05%. For `COCCn1c(=O)cnc2cnc(Nc3ccccc3)nc21`, the “activity, negative = inhibition” value was -5.45%. With `O=C(c1ccco1)N1CCN(C(=O)c2nn3cccnc3c2Cl)CC1` the “activity, negative = inhibition” value was 0.557%. `Cc1ccc(-c2nn3c(C)nnc3c3ccccc23)cc1S(=O)(=O)NCCN1CCOCC1` was tested, and the “activity, negative = inhibition” value was -18%. `CC1Cc2ccccc2N1C(=O)CCN1C(=O)C2C3C=CC(C3)C2C1=O` (stereo unspecified) was tested, and the “activity, negative = inhibition” value was -0.934%. For `NC(=O)c1csc(-c2ccc(CO)o2)n1`, the activity, negative = inhibition was 0.271% [at 11.4 µM]. `COc1ccc(N2CCN(C(=S)Nc3cc(C)cc(C)c3)CC2)cc1` was tested, and the “activity, negative = inhibition” value was -6.18%. In the case of `COc1cccc(Nc2ncc3nc(-c4cc(F)cc(F)c4)c(=O)n(CCC#N)c3n2)c1`, the “activity, negative = inhibition” value is reported as -5.95%. In the case of `COCCCN=CC1=C(O)CC(C)(C)CC1=O`, the “activity, negative = inhibition” value is reported as 2.61%. With `COc1ccc(OC)c(C2N(c3cc(C)on3)C(=O)C3CCCN32)c1` (stereo unspecified) the “activity, negative = inhibition” value was 21.9%. `[Cu].[O-]/N=C1/C(=[OH+])Nc2ccccc21.[O-]Nc1c(O)[nH]c2ccccc12` was tested, and the activity, negative = inhibition was -7.87% [at 11.4 µM]. `c1ccc2c3c([nH]c2c1)[C@@H]1[C@H]2CC[C@H]([C@H]4CCCN[C@H]42)N1CC3` was tested, and the AC50 was 7.94 µM (active). In the case of `COc1ccc(-n2c(=O)c(-c3cccc(F)c3)nc3cncnc32)cc1`, the “activity, negative = inhibition” value is reported as -6.96%. For `Cc1cc(C)cc(OCC(=O)NNC(=O)c2cc(C)[nH]n2)c1`, the “activity, negative = inhibition” value was 2.9%. `O=C1CCC(c2ccc(-n3ccnc3)cc2)=NN1` was tested, and the AC50 was 2.51 µM (active). For `COc1cccc(CN2CCN(Cc3cc(OC)c(OC)cc3[N+](=O)[O-])CC2)c1`, the AC50 was 0.224 µM (active). With `CC(C)NCCCOc1ccc(Cl)cc1Br` the AC50 was 0.178 µM (active). For `O=C(NCCc1c[nH]c2ccccc12)[C@@H]1C[C@H]1[C@@H](NP(=O)(c1ccccc1)c1ccccc1)c1ccccc1`, the “activity, negative = inhibition” value was -5.26%. With `Cc1ccc(C(=O)N/N=C/c2sc(=O)n(Cc3cccc(C(=O)O)c3)c2Cl)cc1` the “activity, negative = inhibition” value was 12.6%. With `Cc1ccc(-c2ccnc(=S)[nH]2)cc1` the “activity, negative = inhibition” value was -14.8%. For `C[N+]1(C)CCc2cc3c(cc2[C@@H]1[C@@H]1C(=O)Oc2c1ccc1c2OCO1)OCO3`, the AC50 was 12.6 µM (active). `Cc1oc(-c2cccs2)[n+]([O-])c1C` was tested, and the “activity, negative = inhibition” value was 12.3%. With `Cn1c(=O)c(-c2cc(F)cc(F)c2)nc2cnc(N3CCOCC3)nc21` the “activity, negative = inhibition” value was -1.51%. For `CN(C)c1nc(-c2ccccc2C(F)(F)F)nc2ccccc12`, the AC50 was 10 µM (active). For `COc1ccc(NS(=O)(=O)c2cc(-c3nnnn3C)ccc2OC)cc1`, the “activity, negative = inhibition” value was -18.8%. In the case of `COc1ccccc1CNc1ncnc2ccc(-c3ccccc3CN(C)C)cc12`, the AC50 is reported as 2.51 µM (active).
